Substitutions are numbered along the chain they refer to. Whole data set: some 24,000 sequences, median “enrichment r” near 0.99, cut for the highest 2% near 3.7. For the sample, the highest values were picked, then their nearest neighbours and some sequences at random.
T1: UNK ZnF1-3 (human, UniProt Q9C0B0 31-174)
T1 sequence: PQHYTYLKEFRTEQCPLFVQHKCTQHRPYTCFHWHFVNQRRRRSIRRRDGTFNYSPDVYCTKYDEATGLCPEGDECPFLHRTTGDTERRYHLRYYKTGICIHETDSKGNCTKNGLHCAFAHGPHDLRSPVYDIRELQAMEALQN

B1: chr12:16048344:16048345:+_ENSG00000023734_ENST00000419869|hu_hu|hu_hu_hu_mus_True|78_98 (ssRNA)
RNA: GGGAGUUCUACAGUCCGACGAUCAGAUCGUCCAUAAGUUAUAACCAAAAUCUCUCCCUCAGGAAUAUACUCCAUGCUGCUAACAGACAUAUUAAAAUUCAGAGAUUUCACUUCUGUCAUUGUGGCAUGAUCCCAGAGCCGAACCAACAGAGGAUUGAGCAUCA
B2: 201281127_201284068_384_CDS_ENSG00000196141_ENST00000360760|human|control|control (ssRNA)
RNA: GGGAGUUCUACAGUCCGACGAUCCGGCUGCAGGGGCCCUGCCUCAGGCCUCUCCACCUUGUCUUUAGCAUCUUUGUUGCCUUGAUGCUGCUUGGACUUGCUUCUUUUUCUUUUAUUGUUCUUCUUUUUUCCUGUCAUAUUCCACAACAGAGGAUUGAGCAUCA
B3: chr4:144460044:144460045:+_ENSG00000153147_ENST00000283131|hu_mus|hu_hu_hu_mus_False|1_78 (ssRNA)
RNA: GGGAGUUCUACAGUCCGACGAUCACGGUCCAUAGCCUGAAGAUCAACUUGCGGAUUCCAAUCAGAAUCAUAUAAAAUGACUACAUCAGCAGUUGCAAGAUUGAUGCCCAGACCACCAGCACGUGUGCUUAGCAUAAAAACAAACAACAGAGGAUUGAGCAUCA
B4: 32049908_32050383_1188_CDS_ENSMUSG00000039262_ENSMUST00000036691|mouse|control|control (ssRNA)
RNA: GGGAGUUCUACAGUCCGACGAUCUUCUUUCCCAUCUUGGUCGUUCAUCUGGAACUGUCUGAAAGGAACACGGGGUUCCAGGCGGAGCUGAGGAAGGGGAAAAGAGCUUCGUUCCACCGUAGUCUGGUUCUCUGAUGACUGUGGCAACAGAGGAUUGAGCAUCA
B5: chr16:1859243:1859244:-_ENSG00000063854_ENST00000397353|hu_mus|FALSE|FALSE (ssRNA)
RNA: GGGAGUUCUACAGUCCGACGAUCAAUUAACUGAAAAGUAGACUGUCCUGCAUUAGCAGCAGGCCAGUCGGUUAGAAGUCCCUGUCCCAGCGUGGGUGUGCCUCAGUCCCGAGGCACCUUGAACUGGUCCUUCUCCCUGCGGAUCAACAGAGGAUUGAGCAUCA
B6: 181288587_181288707_5387_3pUTR_ENSMUSG00000000826_ENSMUST00000072334|mouse|control|control (ssRNA)
RNA: GGGAGUUCUACAGUCCGACGAUCUCAUAAUCCAGUGGCUUGGUUUGGCCAUUAAGACCAGAGGACAUGGUUACUUGCUCUGGAGUAAAAAGCUAGAGCUGUUAGGCAAGAAUUCAACCACUAAGGGGCCAGACACUGUGAGGGCAACAGAGGAUUGAGCAUCA
B7: chr10:70021928:70021929:-_ENSMUSG00000037747_ENSMUST00000162251|mus_mus|motif|central (ssRNA)
RNA: GGGAGUUCUACAGUCCGACGAUCAUGCAUGCUUCAGUGGGGACAUCUGAUGGCAGAUGGACAACAGAGGGUAAUGCUCCGGUGGGAAGACAGGGUGUGUGGGGCGGGGAAGGGGCGAAAGUGGUGUUAGCGUCCGACACUGAUCAACAGAGGAUUGAGCAUCA
B8: chr10:70021928:70021929:-_ENSMUSG00000037747_ENSMUST00000162251|mus_hu|motif|central (ssRNA)
RNA: GGGAGUUCUACAGUCCGACGAUCAUGCUUCAGUGGAAAACAUCUGGUGAUAAAAAUGGACAACAGAGGACCAAUGCUCCGGAGGGAGGAAAAGGGGCUGAGUAAGAAUAAGAAAAGUGGGCAUUAACGUCCAACACUGAUAUUCAACAGAGGAUUGAGCAUCA
B9: chr19:15981513:15981514:-_ENSMUSG00000024640_ENSMUST00000025542|mus_hu|motif|central (ssRNA)
RNA: GGGAGUUCUACAGUCCGACGAUCUAAAGCAUCAUCUCCUUUGGCAUUGCCAAUGCGGAAUGGAAUAUUCAUCUUGCUUCGGUUUUGGGGCUCCACUGGACAAACGUAGAAUCCUUGAGAAUUAUCAAUAAUCUCAUAAAUUGUCAACAGAGGAUUGAGCAUCA
B10: chr19:16212804:16212805:+_ENSG00000167460_ENST00000300933|hu_mus|hu_hu_hu_mus_False|18_68 (ssRNA)
RNA: GGGAGUUCUACAGUCCGACGAUCAACAAUUCUGGAGUGAAGGAAAGAUGUAACAUGGAACAGCAUUCCAUCUAUUACAGAAGGCACAUGGGCAACAAUGAUCACCCCAGCAUUCUCCUACGUUGACCUUAAAGACAAUCUGUUCAACAGAGGAUUGAGCAUCA
B11: chr10:70021928:70021929:-_ENSMUSG00000037747_ENSMUST00000162251|mus_hu|FALSE|FALSE (ssRNA)
RNA: B8 RNA with G80U, G81A
B12: chr11:54532911:54532912:-_ENSMUSG00000052298_ENSMUST00000064104|mus_mus|motif|central (ssRNA)
RNA: GGGAGUUCUACAGUCCGACGAUCGCAGAGGGGCUGGAGGUGCAAUGAAAAGGCUUAAAAUGGAAAAAUUACAAUACAGUGCGGGCAGUCACAGAAAAGACCAUGCUAAGAUCCGAUCCAUGUCAAUUAAACAUUGAAAAUUCACAACAGAGGAUUGAGCAUCA
B13: chr2:122485053:122485054:-_ENSG00000155438_ENST00000285814|hu_mus|FALSE|FALSE (ssRNA)
RNA: GGGAGUUCUACAGUCCGACGAUCUAAGCCUGAGUUUCAUAAGGAUAGUAAAACUGAGGGACCGAUGAAGCCUGAAGACAAAUUCAGGACAGGAAAGGGCACAGUCAGGUUCCCAGUGGCUUUCCUCACUGGAAAACCAAACAUCAACAGAGGAUUGAGCAUCA
B14: chr17:35122734:35122735:+_ENSMUSG00000007050_ENSMUST00000114011|mus_mus|FALSE|FALSE (ssRNA)
RNA: GGGAGUUCUACAGUCCGACGAUCUCCAUCCCUCAAAUGUAUUACAUGUCGCCACGGAAGGGCUUAGGAUGCUGCUCCCAUCUCCAGGAAAGAUGAGAAAAAGGUACAGACUGGGAGCCAGUCCAGGACCAUUCUGCAGUUCCUCAACAGAGGAUUGAGCAUCA

target: T1, UNK ZnF1-3; experiment: nsRBNS (natural sequence RNA bind-n-seq); RBNS binding buffer (assumed for nsRBNS): 25 mM Tris pH 7.5, 150 mM KCl, 3 mM MgCl2, 0.01% Triton X-100, 500 ug/ml BSA, 20 U/ml SUPERase-In, 4 C; UNK is unkempt and MSI1 is Musashi-1; names of the RNAs are library labels; protein concentration not given here; high values mean tight binding

Binder	binding signal
B1	1.06 enrichment R
B2	0.308 enrichment R
B3	1.34 enrichment R
B4	0.807 enrichment R
B5	0.931 enrichment R
B6	1.11 enrichment R
B7	1.77 enrichment R
B8	4.93 enrichment R
B9	0.859 enrichment R
B10	0.856 enrichment R
B11	4.68 enrichment R
B12	4.45 enrichment R
B13	0.908 enrichment R
B14	1.03 enrichment R
